# Screens deposited in PubChem BioAssay by National Center for Advancing Translational Sciences (NCATS).
# Akt phos inh = blocks phosphorylation of Akt | AID 651550 | activity change, % for hits at 50 µM | Neuro2A IGF-stimulated pAkt S473 HTRF, 20 min; active compounds read low | 360,000 tested, 0.32% active; in the data active = activity change below about -80%; inconclusive = mostly about -51% to -80%
#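 Neuro2A cells (4,500/well, DMEM with 0.5% FBS) were treated with compound at a single 50 µM final concentration, stimulated with 6 nM IGF for 20 min at 37 °C, and lysed. Phospho-Akt Ser473 was read by HTRF as 665/615 ratio ×10^4.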
# N370S GC mod = inhibits or activates N370S mutant glucocerebrosidase. N370S GC spleen homogenate, 4MU-glucoside fluorescence. P04062. 330,000 tested, 0.092% active. Potency, µM (titrated, usually from 59.4 µM), hits mostly inhibitors
# TrxR1 inh = rat TrxR1 inhibition; O89049; recombinant rTrxR1, NADPH fluorescence consumption, selenite substrate; Potency, µM (top dose mostly 114 µM), actives largely listed as inhibitors; 390,000 tested, 1% active; also: nearly all actives have a fitted effect of over 65% in size
# Target sequence (O89049 whole entry, looked up): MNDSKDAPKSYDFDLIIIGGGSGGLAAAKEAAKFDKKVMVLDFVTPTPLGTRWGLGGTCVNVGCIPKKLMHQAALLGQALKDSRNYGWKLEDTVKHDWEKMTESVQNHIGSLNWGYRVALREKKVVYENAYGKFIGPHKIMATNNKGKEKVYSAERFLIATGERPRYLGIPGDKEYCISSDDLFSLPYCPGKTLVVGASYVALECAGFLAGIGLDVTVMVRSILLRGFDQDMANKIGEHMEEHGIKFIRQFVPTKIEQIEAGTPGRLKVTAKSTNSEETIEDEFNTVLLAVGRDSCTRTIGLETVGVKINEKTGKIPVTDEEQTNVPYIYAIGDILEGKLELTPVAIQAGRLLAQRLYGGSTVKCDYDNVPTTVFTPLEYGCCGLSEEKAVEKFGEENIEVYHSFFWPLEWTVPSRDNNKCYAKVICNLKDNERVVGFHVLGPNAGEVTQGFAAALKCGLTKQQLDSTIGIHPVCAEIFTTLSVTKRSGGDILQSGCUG
#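 Rat TrxR1 (90 nM in the dispensed reagent) was pre-reduced with 400 uM NADPH for 5 min at room temperature, then incubated with compound for 15 min. After 400 uM selenite was added, NADPH fluorescence (Ex 340/Em 450 nm) was followed for 8 min.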
# AT treatment = potential ataxia-telangiectasia treatment; F2112 A-T fibroblasts, KAP-1 phosphorylation AlphaLISA; neocarzinostatin DNA damage 30 min before lysis; Potency, µM (top dose mostly 57.5 µM), hits mostly activators; 320,000 tested, 0.19% active; AID 485349; also: nearly all actives have a fitted effect of over 45% in size
#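 hTERT-immortalized A-T patient fibroblasts (F2112), 500 cells/well in OPTI-MEM, 1% FBS, got compounds for 60 min, then NCS for 30 min at 37C. Lysates were then assayed for phospho-KAP-1 by AlphaLISA (anti-pKAP1 donor, anti-KAP1 acceptor beads), 6 hr at 25C.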
# TrxR1 substrate = is turned over as a substrate by rat TrxR1; O89049; purified TrxR1 substrate turnover, NADPH consumption readout; Potency, µM (titrated, usually from 114 µM); 390,000 tested, 0.01% active; also: nearly all actives have a fitted effect of over 50% in size
#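 Rat TrxR1, dispensed at 90 nM, was prereduced with 400 uM NADPH (final) for 5 min at ~22 deg C, then incubated with compound 15 min before 400 uM selenite. A first-read NADPH fluorescence drop versus no-compound background flagged substrates.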
# Pin1 inhibitor = human Pin1 inhibition. Q13526. Pin1 FP peptide displacement, HiFluor488, 10 min. Potency, µM (titrated, usually from 115 µM), most hits filed as inhibitors. 390,000 tested, 0.009% active. AID 504891; active = well fitted inhibition curve with a large enough effect in the polarisation, with a control signal flat, not every such curve was filed as active; inconclusive = small, poorly fitted or top-dose-only effect, or effect the other way, or a change in a side signal; inactive = no such curve, though single readings can be large or run the other way; the % refers to the polarisation
# Target sequence (Q13526 whole entry, looked up): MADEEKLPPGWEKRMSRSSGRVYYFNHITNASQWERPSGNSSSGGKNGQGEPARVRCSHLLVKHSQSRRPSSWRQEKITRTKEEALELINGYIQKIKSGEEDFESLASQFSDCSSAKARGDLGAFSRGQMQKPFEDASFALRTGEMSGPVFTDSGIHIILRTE
# A number is an active result; i = inactive; ? = inconclusive; nt = not tested or not shown; ! = repeats disagree; [ ] = remark or other dose. Most compounds without a hit are left out; they make up all but 1.4% or so of the library. Unless noted, calls follow the shape of the dose curve; as a rule, active = well fitted curve in the direction sought with a large enough effect; inconclusive = small, poorly fitted or top-dose-only effect, or another doubt; inactive = no such curve, though single readings can be large; an effect the other way counts as inactive or inconclusive.
SMILES,Akt phos inh,N370S GC mod,TrxR1 inh,AT treatment,TrxR1 substrate,Pin1 inhibitor
O=S(=O)(NCc1ccccc1)c1ccc(Cl)cc1,i,i,i,i,i,i
COc1ccc(S(=O)(=O)N2CCN(C(=O)C3COc4ccccc4O3)CC2)cc1 (stereo not given),i,nt,50µM,i,i,?
CC(Oc1ccc(Cl)cc1Cl)C(=O)Nc1ccncc1 (stereo not given),i,i,i,i,i,i
COc1ccc(OC)c(NC(=O)Cn2c(CCC(=O)O)ccc2-c2cccs2)c1,-119%,i,i,nt,i,i
CCCCCCCC/C=C\CCCCCCCC(=O)NCCc1ccc(O)c(O)c1,i,i,27µM!,i,?,?
COc1ccc2c(c1)CCc1c(C(=O)NCCCn3ccnc3)noc1-2,i,i,16µM,i,i,i
COc1c(N2CCN(C(=S)NC3CC4CCC3C4)C(C)C2)c(F)cc2c(=O)c(C(=O)O)cn(C3CC3)c12 (stereo not given),i,i,i,28.2µM,i,?
CCSc1nc(-c2ccc(Cl)cc2)nc2c1Cc1c(CO)cnc(C)c1O2,nt,nt,i,nt,i,i
COCCN1C(=O)C(=O)/C(=C(/O)c2cccc(S(=O)(=O)N(C)C)c2)C12C(=O)N(C)c1ccccc12 (stereo not given),-108%,i,i,i,i,i
O=C(CCl)N=c1sccn1Cc1ccc(Cl)cc1Cl,i,i,32µM,i,i,i
Cc1[nH]nc2c1/C(=N\O)CC(C)(C)C2,i,i,i,i,i,i
Cc1c(Nc2cc(Cl)c3nonc3c2[N+](=O)[O-])c(=O)n(-c2ccccc2)n1C,i,i,0.63µM,i,i,i
Cc1ccc(-c2nc(S(=O)(=O)c3ccc(C)cc3)c(N(C)C)o2)cc1,i,i,25µM,i,i,i
Cc1cccc(NC(=O)COc2ccccc2C(=O)Nc2ccccc2)c1,nt,nt,i,nt,i,nt
Cc1ccc2[nH]c3c(=O)n(CC(=O)N4CCN(c5cccc(C(F)(F)F)c5)CC4)ncc3c2c1,nt,nt,i,nt,i,i
CONC(=O)C[C@@H](C#N)NC(=O)[C@@H]1CCCN1C(=O)[C@@H](NC(=O)c1ccc(N)c(Cl)c1)C(C)(C)C,nt,nt,nt,nt,nt,i
O=C(COC(=O)C1COc2ccccc2O1)NC1CCCCC1 (stereo not given),i,nt,i,i,i,i
COc1ccccc1C(=O)Nc1ccc(-c2cc(C(F)(F)F)nn2-c2ccccc2)cc1,nt,nt,i[11.4 µM],nt,i,i
CCOC(=O)c1c(NC(C)=O)c2c3c(sc2n1Cc1cc(C)ccc1C)CCCC3,nt,nt,i,nt,i,i
CN1CCN(C2Cc3ccccc3Sc3ccc(S)cc32)CC1 (stereo not given),nt,13µM,nt,nt,nt,nt
CCOC(=O)/C=C/C(=O)OCC(=O)NCc1ccccc1,i,i,25.1µM,i,i,i
Nc1c(-c2ccc(Cl)cc2)cnn1-c1cccc(C(F)(F)F)c1,-113%,i,i,i,i,i
Cc1ccc(C)c(NC(=O)CCN2C(=O)c3ccccc3Sc3ncccc32)c1,nt,nt,50µM,nt,i,i
Cc1ccc(OCC(=O)NCC(=O)OCc2cc(=O)n3nc(CC(C)C)sc3n2)cc1,nt,nt,i,nt,i,i
CC(C)CCN(C(=O)CNC(=O)c1cccs1)C(C(=O)NC1CCCC1)c1ccncc1 (stereo not given),i,i,i,i,i,i
SMILES,Akt phos inh,N370S GC mod,TrxR1 inh,AT treatment,TrxR1 substrate,Pin1 inhibitor
CCC1CCCCN1CC(C)(C)NS(=O)(=O)c1ccccc1 (stereo not given),i,i,i,35.5µM,i,i
Cc1ccc2[nH]c3c(=O)n(CC(=O)N4CCN(C)CC4)ncc3c2c1,nt,i,35µM,i,i,i
COc1ccc(C(=O)/C=C/c2cn(CC(O)CN3CCCCCC3)c3ccccc23)cc1OC (stereo not given),nt,nt,40µM,nt,i,?
C=Cc1ccc(Cn2c(=O)n(-c3cccc(Cl)c3)c(=O)c3c4c(sc32)CN(C(C)=O)CC4)cc1,nt,nt,i,nt,i,i
Cc1ccc(NC(=O)CSC2=C(C#N)C(c3ccc4c(c3)OCO4)C3=C(CCCC3=O)N2)c(C)c1 (stereo not given),i,i,28µM,i,i,i
COc1cc(/C=C(/C(=O)c2cccs2)c2nc3ccccc3[nH]2)cc(OC)c1O,i,i,56µM,i,i,i
Cc1ccc(N=C2NC(=O)CC(C(=O)Nc3cc(C(F)(F)F)ccc3Cl)S2)cc1 (stereo not given),nt,nt,i,nt,i,i
CCNc1ccc(/C=C2\C=Cc3ccccc32)cc1,nt,nt,?,nt,i[0.0914 µM],nt
Cc1ccc(CCNC(=O)CSCc2nc(-c3ccc(C)cc3)oc2C)cc1,nt,nt,i,nt,i,i
O=C1CN(S(=O)(=O)c2c(F)cccc2F)CCN1S(=O)(=O)c1ccc2c(c1)OCCO2,nt,nt,nt,nt,nt,i
CCCN1CNc2c(c(=O)[nH]c(=S)n2CCc2cccc(C)c2)C1,nt,nt,i,nt,i,i
O=C1c2ccccc2C(=O)c2c(O)ccc(O)c21,nt,i,nt,nt,nt,nt
COc1ccc(C(=O)Nc2ccc(-c3nc4ncccc4o3)cc2C)cc1Br,nt,nt,i,nt,i,i
COc1ccc(/C=C2/CCC(CN3CCOCC3)C2=O)cc1 (stereo not given),i,nt,1.58µM,nt,i[11.4 µM],i
O=C(/C=C/Sc1ccccc1)c1ccc(Cl)cc1,i,i,39.8µM,i,i,i
O=C(CNC(=O)c1ccc(-c2ccccc2)cc1)OC(C(=O)Nc1cc(C(F)(F)F)ccc1Cl)c1ccccc1 (stereo not given),nt,nt,nt,nt,nt,i
O=C(c1ccc2nc(-c3ccco3)c(-c3ccco3)nc2c1)N1CCN(c2ncccn2)CC1,i,i,12.6µM,i,i,?
Cc1ccc2c(c1)c1c(n2CC(O)CNC(CO)(CO)CO)CCCC1 (stereo not given),i,11µM,i,i,i,?
O=C(NC(=S)NC1CCCC1)c1ccccc1,i,i,?,i,i,i
N#CN1CCC(NC(=O)c2cccc(C(F)(F)F)c2)CC1,nt,nt,nt,nt,nt,i
Cc1ccc(NS(=O)(=O)c2cc3c(cc2-c2ccco2)NC(=O)CO3)cc1C,nt,nt,nt,nt,nt,i
Cc1ccc(S(=O)(=O)N/N=C\c2ccc([N+](=O)[O-])o2)cc1,nt,i,?,i,i,i
CCC(=O)Nc1cc(-c2nc3cc(C)cc(C)c3o2)ccc1C,nt,nt,i,nt,i,i
CCN(CC)CCCNC(=O)c1cn(CC(C)C)c(=O)c2c1c1ccccc1n2C,i,i,i,?,i,i
O=C(NNS(=O)(=O)c1ccccc1)c1ccc([N+](=O)[O-])cc1,i,i,i,i,i,i
SMILES,Akt phos inh,N370S GC mod,TrxR1 inh,AT treatment,TrxR1 substrate,Pin1 inhibitor
O=C(Nc1ccc(N2CCOCC2)cc1)c1ccc2nc(-c3ccco3)c(-c3ccco3)nc2c1,i,i,i,i,i,?
Cc1cccc(NC(=O)Cn2c(=O)n(CCc3ccccc3)c(=O)c3sc4ccccc4c32)c1,nt,nt,i,nt,i,i
COc1cc(C2C(C#N)=C(N)N(c3ccc(F)cc3)C3=C2S(=O)(=O)CC3)ccc1O (stereo not given),i,i,11.2µM,i,i,?
CCOc1ccc(CCNC(=O)CCn2cccc2)cc1OCC,i,i,i,i,i,i
COC(=O)C1=NN(c2ccccc2)C2(S1)SC(C(C)=O)=C(C)N2c1ccccc1 (stereo not given),-138%,i,i,i,i,i
COC(=O)Oc1c(Br)c(=O)oc2ccccc12,i,nt,7.94µM,nt,i,?
CC(C)(Sc1cc(C(C)(C)C)c(O)c(C(C)(C)C)c1)Sc1cc(C(C)(C)C)c(O)c(C(C)(C)C)c1,i,i,i,i,i,i
Cc1cc2c(s1)c1cnn(Cc3ccc(C(F)(F)F)cc3)c(=O)c1n2C,nt,nt,nt,nt,nt,i
CC1=C(C(=O)OCc2ccc(C)cc2)C(c2cccc(F)c2F)CC(=O)N1 (stereo not given),nt,nt,i,nt,i,i
